In all, about 310,000 compounds went through this assay and about 14,000 (4.5%) showed an effect of 50% or more. The effect is printed as a negative number. The sample holds strong results, similar compounds and a random draw of the others, so the mix is not that of the screen.
molecular target: human ether-à-go-go-related gene (hERG) potassium channel (human, UniProt Q12809); test: primary screen, population patch clamp on CHO cells stably expressing hERG; higher = less effect of the substance
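Note: peak tail current of the secondary pulse compared with the same well before compound.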

Chain of human ether-à-go-go-related gene (hERG) potassium channel (Q12809 whole entry, looked up): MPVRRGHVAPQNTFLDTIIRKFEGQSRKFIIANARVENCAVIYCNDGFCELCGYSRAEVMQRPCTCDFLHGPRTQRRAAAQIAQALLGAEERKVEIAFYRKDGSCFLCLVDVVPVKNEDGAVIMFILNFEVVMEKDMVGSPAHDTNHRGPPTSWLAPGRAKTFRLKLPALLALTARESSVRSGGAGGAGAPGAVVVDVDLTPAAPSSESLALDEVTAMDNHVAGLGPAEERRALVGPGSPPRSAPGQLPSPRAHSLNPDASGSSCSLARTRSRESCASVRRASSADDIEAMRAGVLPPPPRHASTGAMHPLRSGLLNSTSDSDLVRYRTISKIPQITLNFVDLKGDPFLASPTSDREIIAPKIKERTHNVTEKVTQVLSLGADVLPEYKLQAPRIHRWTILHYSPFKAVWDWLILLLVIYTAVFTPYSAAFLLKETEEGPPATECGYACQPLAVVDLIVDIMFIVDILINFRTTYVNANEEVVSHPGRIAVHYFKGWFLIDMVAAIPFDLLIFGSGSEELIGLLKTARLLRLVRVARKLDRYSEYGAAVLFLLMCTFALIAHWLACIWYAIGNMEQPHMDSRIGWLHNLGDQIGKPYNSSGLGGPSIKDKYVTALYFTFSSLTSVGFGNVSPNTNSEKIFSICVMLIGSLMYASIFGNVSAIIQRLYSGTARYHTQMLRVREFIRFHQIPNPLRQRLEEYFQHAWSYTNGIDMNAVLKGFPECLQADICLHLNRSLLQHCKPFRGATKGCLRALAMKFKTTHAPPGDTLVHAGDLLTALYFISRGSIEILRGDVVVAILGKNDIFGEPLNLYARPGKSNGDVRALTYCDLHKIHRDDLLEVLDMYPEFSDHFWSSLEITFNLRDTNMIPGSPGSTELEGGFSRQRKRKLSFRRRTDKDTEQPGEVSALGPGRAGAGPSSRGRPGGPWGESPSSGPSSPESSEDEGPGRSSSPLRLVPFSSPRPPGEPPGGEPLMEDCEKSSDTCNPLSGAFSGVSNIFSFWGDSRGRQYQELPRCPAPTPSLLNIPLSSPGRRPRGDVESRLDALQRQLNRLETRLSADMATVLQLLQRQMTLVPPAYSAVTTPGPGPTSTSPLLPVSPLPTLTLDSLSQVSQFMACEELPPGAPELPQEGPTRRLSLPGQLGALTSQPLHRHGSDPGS

Row | Compound | hERG current change (%, negative = inhibition) at 10uM [%]
1 | COc1ccc(-n2c(=O)c3ccccc3n(CC(=O)NCC3CCCO3)c2=O)cc1 (stereo not shown) | 13.4
2 | CCOC(=O)N1CCN(C(=O)CN(c2cccc(C)c2)S(=O)(=O)c2ccc(C)cc2)CC1 | -39.7
3 | CCOc1ccc(S(=O)(=O)NCc2ccccc2)cc1C(N)=O | 18.9
4 | N=C1c2ccccc2CN1c1ccc(S(=O)(=O)N2CCCCC2)cc1 | -62.5
5 | CC(C)N1CCN(CC2COc3ccccc3O2)CC1.Cl (stereo not shown) | -19.4
6 | O=C(O)C(=O)O.OCCN1CCN(c2cc(-c3ccccc3)c3ccccc3n2)CC1 | -63.3
7 | Cc1cc(C)cc(NC(=O)c2ccc(CSc3nnnn3C)cc2)c1 | -24
8 | Cc1nnc(NC(=O)CSc2ccc(-c3ccco3)nn2)s1 | 9.75
9 | COc1ccccc1C(=O)Nc1ccc2nc3n(c(=O)c2c1)CCCC3 | -36.3
10 | Cc1ccc(CN2CCN(/N=C/C=C/c3ccccc3[N+](=O)[O-])CC2)cc1 | -21.1
11 | Cc1nn(-c2ccccc2)c(N2CCCC2)c1C=O | 2.49
12 | CC1(C(=O)Nc2nnc(SCc3ccccc3)s2)Cc2ccccc2C(=O)O1 (stereo not shown) | -24.6
13 | O=S(=O)(c1ccc2c(c1)OCCO2)N1CCN(Cc2ccc3c(c2)OCO3)CC1 | 3.98
14 | Cc1ccc(C(=O)CSc2nnnn2C(C)C)c(C)c1 | -3.38
15 | CC(C)N1CCC(N2CCN(Cc3cccc4nonc34)CC2CCO)CC1 (stereo not shown) | 3.08
16 | COc1ccc(-c2ccc(NC(=O)c3ccco3)cc2)nn1 | 5.79
17 | CCC(c1nnnn1Cc1cccs1)N1CCN(C2CCCC2)CC1.Cl (stereo not shown) | -22.3
18 | O=C(CSc1nc2ccc(Cl)cc2[nH]1)c1c[nH]c2ccccc12 | 26.8
19 | CSc1cccc(NC(=O)C2CCN(S(=O)(=O)c3ccc4c(c3)NC(=O)CO4)CC2)c1 | 12.3
20 | CCc1ccc(C(=O)N2CCC(c3nc4ccccc4s3)CC2)cc1 | -71.9
21 | CN(CCOc1ccccc1)C(=O)C1CCN(C(=O)c2ccc(Cl)cc2)CC1 | -47.9
22 | Cc1ccc(/C=C2/SC(=S)N(CCCC(=O)Nc3cc([N+](=O)[O-])ccc3O)C2=O)cc1 | 13.1
23 | CCOC(=O)c1cnc2c(C)c(Cl)ccc2c1NCCCN1CCOCC1 | -49.2
24 | O=C(CN(c1ccccc1)S(=O)(=O)c1ccccc1)N1CCN(Cc2ccc3c(c2)OCO3)CC1 | -33.4
25 | COc1ccc(N2CCN(S(=O)(=O)c3c(C)nc4sccn4c3=O)CC2)cc1 | -9.86
26 | CC(=O)N1CC[n+]2c(-c3ccc(Cl)cc3)csc21.[Br-] | -1.19

Row | Compound | hERG current change (%, negative = inhibition) at 10uM [%]
27 | COc1ccc(Cc2nc3ccccc3n2CC(=O)N/N=C/c2ccc(O)cc2)cc1OC | 0.975
28 | Cc1ccc(CN(C(=O)c2cc(=O)c3cc(C)cc(C)c3o2)C2CCS(=O)(=O)C2)cc1 (stereo not shown) | -32.1
29 | CCOC(=O)N1CCC(N2C(=O)c3ccccc3C2Nc2cc(C)cc(C)c2)CC1 (stereo not shown) | -21.8
30 | COC(=O)C1=C(C)N(c2cccc(Cl)c2)C(=O)C1 | 9.01
31 | C/C(=N/NC(=O)c1ccc(Br)o1)c1cccc(NC(=O)c2ccc(C)o2)c1 | -67.6
32 | O=C(NCc1ccco1)/C(=C\c1cccnc1)NC(=O)c1ccccc1F | -51.1
33 | COc1cc2c(cc1NC(=O)C(C)OC(=O)c1ccc(S(=O)(=O)Nc3ccccc3Cl)cc1)oc1ccccc12 (stereo not shown) | 21.8
34 | CC(=O)CSc1ncnc2c1cnn2-c1ccccc1 | 12.6
35 | CSc1nc2c(c(=O)[nH]1)C(c1ccccc1Cl)CC(=O)N2 (stereo not shown) | 12.8
36 | CCCCN(C(=O)c1ccc2c(c1)OCCO2)c1c(N)n(CC(C)C)c(=O)[nH]c1=O | -11.7
37 | COC(=O)c1c(NC(=O)CS(=O)(=O)c2ccccc2)sc(C)c1C | -21.6
38 | O=C(Nc1ccccn1)C1(c2ccccc2)CCCC1 | -3.92
39 | O=C(NCc1cccc(C(F)(F)F)c1)C1CCCN(c2cnccn2)C1 (stereo not shown) | -61
40 | CC(=O)c1ccc(NC(=O)C2CC(c3ccc(F)cc3)=NO2)cc1 (stereo not shown) | -6.78
41 | COc1ccc(C(=O)Nc2ccc(N3CCN(C(=O)c4ccccc4)CC3)cc2)cc1[N+](=O)[O-] | -67.2
42 | O=C(NC1CCCCC1)c1cc([N+](=O)[O-])ccc1N1CCCC1 | -0.526
43 | COc1ccc(OCC(O)CNC(=O)c2ccc(OC)cc2)cc1 (stereo not shown) | 14.9
44 | CCC(Oc1ccccc1)C(=O)NC1CCCCCC1 (stereo not shown) | -0.406
45 | CCCCN(CC)CCNC(=O)Cn1cnc2sc(C)c(S(=O)(=O)N3CCC(C)CC3)c2c1=O | -19.1
46 | CC1CCCCN1Cc1ccc(N)cc1 (stereo not shown) | 12.7
47 | CCN(CC)C(=O)CSc1nc2ccccc2c(=O)n1CC1CCCCC1 | -61
48 | COC(=O)c1ccc(N2CCN(c3ccccc3)CC2)c(NC(=O)C2CC2)c1 | -35.6
49 | CN1CCN(CCC(=O)N/N=C/c2cc3c(cc2[N+](=O)[O-])OCO3)CC1 | 9.64
50 | COc1ccc2[n-]c(S(=O)Cc3ncc(C)c(OC)c3C)nc2c1.COc1ccc2[n-]c(S(=O)Cc3ncc(C)c(OC)c3C)nc2c1.[Mg+2] (stereo not shown) [49665950] | 16.3
51 | O=C(CSc1nc(-c2ccco2)cc(C(F)(F)F)n1)N1CCSCC1 | -19.9
52 | O=c1ccc2cc(S(=O)(=O)N3CCN(c4ccc(Cl)cc4)CC3)ccc2o1 | -52.8
